# Results filed as inconclusive are left out. Where a call stands in place of a potency, no number is given. Active and inactive are the calls of the source. Unless noted, calls follow the shape of the dose curve; as a rule, active = well fitted curve in the direction sought with a large enough effect; inconclusive = small, poorly fitted or top-dose-only effect, or another doubt; inactive = no such curve, though single readings can be large; an effect the other way counts as inactive or inconclusive.
# Legend:
# [1] = target: Voltage-gated inwardly rectifying potassium channel KCNH2 (Homo sapiens) (UniProt Q12809); assay: qHTS Assay for Small Molecule Inhibitors of the Human hERG Channel Activity (AID 588834);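 also: lower thallium flux fluorescence means stronger hERG block; nearly all actives have a fitted effect of over 50% in size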; also: potency is read from the fitted curve at half-maximal effect
# Chain of Voltage-gated inwardly rectifying potassium channel KCNH2 (Homo sapiens) (Q12809 whole entry, looked up): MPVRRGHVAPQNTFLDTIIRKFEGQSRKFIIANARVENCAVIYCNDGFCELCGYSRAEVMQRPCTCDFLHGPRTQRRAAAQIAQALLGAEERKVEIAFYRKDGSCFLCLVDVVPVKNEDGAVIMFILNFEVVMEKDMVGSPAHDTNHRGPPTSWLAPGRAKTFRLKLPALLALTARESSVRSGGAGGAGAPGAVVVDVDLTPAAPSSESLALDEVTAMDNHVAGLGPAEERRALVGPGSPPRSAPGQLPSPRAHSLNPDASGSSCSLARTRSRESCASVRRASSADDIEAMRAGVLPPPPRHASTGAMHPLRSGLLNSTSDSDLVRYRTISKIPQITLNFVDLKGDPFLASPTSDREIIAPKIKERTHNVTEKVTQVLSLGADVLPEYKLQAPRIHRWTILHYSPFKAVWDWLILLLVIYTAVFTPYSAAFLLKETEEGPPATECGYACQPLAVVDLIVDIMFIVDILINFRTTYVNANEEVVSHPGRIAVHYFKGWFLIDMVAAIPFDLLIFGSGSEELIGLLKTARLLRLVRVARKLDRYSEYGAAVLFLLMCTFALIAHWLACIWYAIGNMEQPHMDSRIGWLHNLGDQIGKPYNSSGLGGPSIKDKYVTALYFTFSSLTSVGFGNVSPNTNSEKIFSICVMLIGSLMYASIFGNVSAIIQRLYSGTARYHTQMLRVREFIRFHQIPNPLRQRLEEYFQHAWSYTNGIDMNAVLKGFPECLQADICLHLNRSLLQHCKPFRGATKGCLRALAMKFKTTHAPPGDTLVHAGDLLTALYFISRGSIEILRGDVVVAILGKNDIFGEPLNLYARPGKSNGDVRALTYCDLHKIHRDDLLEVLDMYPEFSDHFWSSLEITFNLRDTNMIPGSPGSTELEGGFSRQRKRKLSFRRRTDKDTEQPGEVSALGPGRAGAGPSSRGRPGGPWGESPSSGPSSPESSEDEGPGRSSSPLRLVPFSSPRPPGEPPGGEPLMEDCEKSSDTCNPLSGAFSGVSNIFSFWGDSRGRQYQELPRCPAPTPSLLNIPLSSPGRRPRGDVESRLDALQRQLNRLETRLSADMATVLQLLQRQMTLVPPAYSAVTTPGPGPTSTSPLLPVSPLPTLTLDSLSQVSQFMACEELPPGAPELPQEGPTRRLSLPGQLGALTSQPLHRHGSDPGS
# Outline: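 Thallium-flux (FluxOR) read-out on FDSS: fluorescence read 10 s before and 2 min after stimulation buffer. hERG-BacMam-transduced U2OS cells, compound exposure about 10 min. AC50 by standard Hill equation.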
# [2] = target: Luciferin 4-monooxygenase (Photinus pyralis) (UniProt P08659); assay: Biochemical firefly luciferase enzyme assay for NPC (AID 624030); also: nearly all actives have a fitted effect of over 70% in size; also: potency is read from the fitted curve at half-maximal effect
# Chain of Luciferin 4-monooxygenase (Photinus pyralis) (P08659 whole entry, looked up): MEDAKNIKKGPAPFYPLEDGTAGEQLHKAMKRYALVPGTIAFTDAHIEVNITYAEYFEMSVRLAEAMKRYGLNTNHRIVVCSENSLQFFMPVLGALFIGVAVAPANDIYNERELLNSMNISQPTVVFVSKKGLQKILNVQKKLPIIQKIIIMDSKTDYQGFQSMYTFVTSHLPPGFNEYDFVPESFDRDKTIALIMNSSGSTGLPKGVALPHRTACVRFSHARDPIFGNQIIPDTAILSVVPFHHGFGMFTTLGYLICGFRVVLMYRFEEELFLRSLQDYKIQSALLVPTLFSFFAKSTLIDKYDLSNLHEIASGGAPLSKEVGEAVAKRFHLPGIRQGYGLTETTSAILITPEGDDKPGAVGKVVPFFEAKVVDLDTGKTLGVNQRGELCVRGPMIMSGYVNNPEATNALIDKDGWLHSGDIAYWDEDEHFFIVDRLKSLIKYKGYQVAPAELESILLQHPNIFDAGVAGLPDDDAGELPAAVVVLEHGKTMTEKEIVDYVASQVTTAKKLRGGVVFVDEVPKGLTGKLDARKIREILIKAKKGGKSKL
# Outline: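 Counter-screen for direct inhibition of the luciferase enzyme by approved-drug library compounds, run at 10 nM enzyme in 50 mM Tris acetate (final). Luminescence was read within 5 min of enzyme-buffer addition and normalized to PTC124 versus DMSO (0%).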
# [3] = S16 Schwann cell PMP22 intronic element firefly luciferase assay (AID 624032); also: series mostly up to about 58 µM; nearly all actives have a fitted effect of over 30% in size
# Outline: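 Rat S16 Schwann cells stably carrying a PMP22 intronic element-driven Fluc reporter were seeded overnight, then exposed to compounds for 24 h at 37 °C. Luminescence was normalized to PTC124 (positive control) and DMSO (0% activity).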
# [4] = S16 Schwann cell PMP22 intronic element beta-lactamase assay (AID 624044; calls by dose curve; also: nearly all actives have a fitted effect of over 15% in size)
# Outline: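 Beta-lactamase reporter under a PMP22 intronic regulatory element in stable S16 rat Schwann cells; 24 h compound exposure. 460 nm blue signal normalized between DMSO (0%) and potassium clavulanate, with 535 nm FRET tracking viability; curves classed by r2 and response.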
# [5] = S16 Schwann cell viability assay (CellTiter-Glo assay) (AID 624031);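 also: native untransfected S16 rat Schwann cells; cellular ATP luminescence as a viability measure; series mostly up to about 58 µM; nearly all actives have a fitted effect of over 70% in size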
# Outline: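 Parental S16 cells, 24 h compound, 37 °C. ATP-luminescence viability; DMSO = 0% activity, empty wells as reference; curves classified by fit quality and efficacy.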
# [6] = target: Glutaminase kidney isoform, mitochondrial (Homo sapiens) (UniProt O94925); assay: qHTS for Inhibitors of Glutaminase (GLS): LOPAC Validation (AID 624146);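 also: glutamate product detected by oxidase and peroxidase coupled Amplex red fluorescence gain; series mostly up to about 46 µM; nearly all actives have a fitted effect of over 60% in size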
# Chain of Glutaminase kidney isoform, mitochondrial (Homo sapiens) (O94925 whole entry, looked up, canonical isoform): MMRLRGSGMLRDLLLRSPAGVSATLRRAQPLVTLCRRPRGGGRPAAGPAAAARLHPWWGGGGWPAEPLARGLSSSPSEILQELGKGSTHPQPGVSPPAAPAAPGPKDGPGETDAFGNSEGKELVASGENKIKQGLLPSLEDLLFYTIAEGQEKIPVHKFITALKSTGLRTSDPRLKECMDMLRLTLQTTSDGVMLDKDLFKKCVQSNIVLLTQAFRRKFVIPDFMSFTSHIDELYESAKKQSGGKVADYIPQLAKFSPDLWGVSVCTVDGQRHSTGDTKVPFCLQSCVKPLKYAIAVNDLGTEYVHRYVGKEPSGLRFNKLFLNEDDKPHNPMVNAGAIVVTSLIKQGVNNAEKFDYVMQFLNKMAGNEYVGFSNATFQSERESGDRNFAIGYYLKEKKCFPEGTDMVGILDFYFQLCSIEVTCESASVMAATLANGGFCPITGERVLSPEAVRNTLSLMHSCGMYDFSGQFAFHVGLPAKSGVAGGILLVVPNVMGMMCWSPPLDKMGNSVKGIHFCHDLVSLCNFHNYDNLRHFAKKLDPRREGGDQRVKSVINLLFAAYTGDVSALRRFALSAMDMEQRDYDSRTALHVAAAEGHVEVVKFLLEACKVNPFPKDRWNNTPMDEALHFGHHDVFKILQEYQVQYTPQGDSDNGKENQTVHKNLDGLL
# Outline: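 hKGA in 45 mM KH2PO4 pH 8.2, 0.02% Tween-20 with pin-transferred compounds; 1 mM L-glutamine (stock) plus glutamate oxidase/HRP/Amplex Red coupling added. Fluorescence read initially and after 30 min at RT.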
# [7] = qHTS of Trypanosoma Brucei Inhibitors: LOPAC Validation (AID 624147)
# Outline: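 Readout: single end-point luminescence (Kinase-Glo Plus, 10 min). Reaction conditions were TbPYK/substrate plus 130 uM ADP, 45 min at RT, pH 7.2 TEA buffer. No-enzyme wells served as controls, and data were normalized before concentration-response fitting.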
# [8] = qHTS of Nrf2 Activators: LOPAC Validation (AID 624149)
# Outline: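 AREc32_Fluc cells, 1000/well, OPTI-MEM + 5% FBS, o/n 37 deg C 5% CO2; compound pin-transfer, 24 hr 37 deg C; Steady-Glo 30 min RT, luminescence read.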
# [9] = HTS Assay for Allosteric Antagonists of the Human D2 Dopamine Receptor: Hit Validation in HTRF (AID 624455); also: potency is read from the fitted curve at half-maximal effect
# Outline: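 HTRF read-out; cells stably expressing D1 receptor; hits scored for inhibition of D1-mediated response. Primary screen: calcium flux, force-coupled inducible Hek293 Trex D2 line, antagonism vs EC80 dopamine.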
compound,measurement,setting,value
Clc1ccc2c(c1)C(c1ccccc1)=NCc1nncn1-2,Potency,[1],inactive
same,Potency,[2],inactive
same,Potency,[3],inactive
same,outcome,[4],inactive
COC1CC(=C(c2cccs2)c2cccs2)C[N+](C)(C)C1 (centres undefined),Potency,[1],inactive
same,Potency,[2],inactive
same,outcome,[5],inactive
same,Potency,[3],inactive
C=CCN1C[C@H](C)N([C@H](c2ccc(C(=O)N(CC)CC)cc2)c2cccc(OC)c2)C[C@H]1C,Potency,[1],3.98 µM (active)
same,Potency,[2],inactive
c1ccc2c(c1)sc1ccccc12,Potency,[1],inactive
same,outcome,[5],inactive
same,Potency,[3],inactive
CCC1(c2ccccc2)C(=O)N(COC)C(=O)N(COC)C1=O,Potency,[1],inactive
same,Potency,[2],inactive
same,outcome,[5],inactive
same,Potency,[3],inactive
c1ccc(CN2CCNCC2)cc1,Potency,[2],inactive
CNCC(=O)c1ccc(O)c(O)c1,Potency,[2],inactive
COCCCOc1ccnc(CS(=O)c2nc3ccccc3[nH]2)c1C (centres undefined),Potency,[3],inactive
CCN(CC)C(=O)[C@@H]1C=C2c3cccc4[nH]cc(c34)C[C@H]2N(C)C1,Potency,[2],inactive
COc1cc(CCN)cc(OC)c1OC,Potency,[2],inactive
O=C1Nc2ccc(Cl)cc2C(c2ccccc2)=NC1O (centres undefined),Potency,[2],inactive
same,outcome,[5],inactive
same,Potency,[3],inactive
same,outcome,[4],inactive
Cn1c(=O)c2[nH]cnc2n(C)c1=O,Potency,[3],inactive
COc1cc(CC(C)N)cc(OC)c1OC (centres undefined),Potency,[2],inactive
C[C@H](N)C(=O)c1ccccc1,Potency,[2],inactive
CN1C(=O)COc2c(C(=O)NC3CN4CCC3CC4)cc(Cl)cc21 (centres undefined),Potency,[2],inactive
same,outcome,[5],inactive
same,Potency,[3],inactive
C[C@]12CCC(=O)C=C1CC[C@@H]1[C@H]3CC[C@](C)(O)[C@@]3(C)CC[C@@H]12,Potency,[2],inactive
COc1cccc(C(=O)CCN[C@@H](C)[C@H](O)c2ccccc2)c1,Potency,[2],inactive
CCC1(c2ccc(N)cc2)CCC(=O)NC1=O (centres undefined),Potency,[1],inactive
same,Potency,[6],inactive
same,outcome,[7],inactive
same,outcome,[8],inactive
same,Potency,[9],inactive
CC(C)C[C@H]1C(=O)N2CCC[C@H]2[C@]2(O)O[C@](NC(=O)[C@@H]3C=C4c5cccc6[nH]c(Br)c(c56)C[C@H]4N(C)C3)(C(C)C)C(=O)N12,Potency,[9],3.26 µM (active)
CN1C(=O)C(O)N=C(c2ccccc2)c2cc(Cl)ccc21 (centres undefined),Potency,[2],inactive
same,outcome,[5],inactive
same,Potency,[3],inactive
same,outcome,[4],inactive
CCc1cc2c(s1)-n1c(C)nnc1CN=C2c1ccccc1Cl,Potency,[2],inactive
CN(C)CCc1c[nH]c2cccc(OP(=O)(O)O)c12,Potency,[2],inactive
COC(=O)C(Cl)C(=O)OC,Potency,[2],inactive
Cc1ncsc1CCCl,Potency,[2],inactive
same,outcome,[5],inactive
same,Potency,[3],inactive
same,Potency,[6],inactive
same,outcome,[7],inactive
same,outcome,[8],inactive
same,Potency,[9],inactive
O=C1Nc2ccc(Cl)cc2C(c2ccccc2Cl)=NC1O (centres undefined),Potency,[2],inactive
same,Potency,[3],inactive
same,outcome,[4],inactive
CC(C)(C)c1ccc(O)cc1,Potency,[2],inactive
same,outcome,[5],inactive
same,Potency,[3],inactive
O=c1oc2ccccc2c(O)c1Cc1c(O)c2ccccc2oc1=O,Potency,[2],inactive
same,outcome,[5],inactive
same,Potency,[3],inactive
O=C(Nc1ccc(Br)cc1)c1cc(Br)cc(Br)c1O,Potency,[2],11.4 µM (active)
same,Potency,[3],inactive
same,outcome,[4],inactive
CC(NC(C)(C)C)C(=O)c1cccc(Cl)c1 (centres undefined),Potency,[6],inactive
same,outcome,[7],inactive
same,outcome,[8],inactive
same,Potency,[9],inactive
COc1ccc2c(c1OC)C(=O)O[C@H]2[C@@H]1c2cc3c(cc2CCN1C)OCO3,Potency,[2],inactive
same,outcome,[5],inactive
same,Potency,[3],inactive
same,outcome,[4],inactive
same,Potency,[6],inactive
same,outcome,[7],inactive
same,outcome,[8],inactive
same,Potency,[9],inactive
CC(Cc1ccccc1)NCCn1cnc2c1c(=O)n(C)c(=O)n2C (centres undefined),Potency,[2],inactive
CC(C)COC(=O)c1ccc(N)cc1,Potency,[3],inactive
Clc1cccc(SC2CCNCC2)n1,Potency,[2],inactive
same,outcome,[4],inactive
NC(=O)CC[C@@H]1NC(=O)[C@H](Cc2ccccc2)NC(=O)[C@H](Cc2ccc(O)cc2)NC(=O)[C@@H](N)CSSC[C@@H](C(=O)N2CCC[C@H]2C(=O)N[C@@H](CCCN=C(N)N)C(=O)NCC(N)=O)NC(=O)[C@H](CC(N)=O)NC1=O,Potency,[3],inactive
CCN[C@@H](C)Cc1cccc(C(F)(F)F)c1,Potency,[2],inactive
CCN[C@@H](C)Cc1ccccc1,Potency,[2],inactive
C[C@]12CC[C@@H]3c4ccc(OC(=O)N(CCCl)CCCl)cc4CC[C@H]3[C@@H]1CC[C@@H]2O,Potency,[1],inactive
same,outcome,[5],inactive
same,Potency,[3],inactive
same,outcome,[4],inactive
C[C@]12CC[C@@H]3c4ccc(OC(=O)N(CCCl)CCCl)cc4CC[C@H]3[C@@H]1CC[C@@H]2OP(=O)(O)O,Potency,[2],inactive
CC(C)N(CCC(C(N)=O)(c1ccccc1)c1ccccn1)C(C)C (centres undefined),Potency,[6],inactive
same,outcome,[7],inactive
same,outcome,[8],inactive
same,Potency,[9],inactive
CCN(CC)CCc1c[nH]c2ccccc12,Potency,[2],inactive
C=CCc1ccc(O)c(OC)c1,Potency,[3],inactive
CN=C(NC#N)NCCSCc1nc[nH]c1C,Potency,[3],inactive
CCCN(CCC)C(=O)Cc1c(-c2ccc(Cl)cc2)nc2ccc(Cl)cn12,Potency,[2],inactive
O=C(O[C@H]1CN2CCC1CC2)N1CCc2ccccc2[C@@H]1c1ccccc1,Potency,[3],inactive

# From PubChem BioAssay (NCATS)
